Assay results from article PMC7862700, “An all-to-all approach to the identification of sequence-specific readers for epigenetic DNA modifications on cytosine”.

Experiments:
Test in all cases: DAPPL (digital affinity profiling via proximity ligation, sequencing); 10 mM Tris-HCl pH 7.5, 50 mM NaCl, 1 mM DTT, 4% glycerol, room temperature, 30 min; GST-TFs on glutathione beads, 16-mer random dsDNA library, 0.1% formaldehyde crosslink after washing; high values mean tight binding
Settings in all cases: protein: recombinant; tags: N-terminal GST; dsDNA, one strand shown
FEV = target: T1, FEV (Homo sapiens, UniProt Q99581 1-238)
T1 sequence: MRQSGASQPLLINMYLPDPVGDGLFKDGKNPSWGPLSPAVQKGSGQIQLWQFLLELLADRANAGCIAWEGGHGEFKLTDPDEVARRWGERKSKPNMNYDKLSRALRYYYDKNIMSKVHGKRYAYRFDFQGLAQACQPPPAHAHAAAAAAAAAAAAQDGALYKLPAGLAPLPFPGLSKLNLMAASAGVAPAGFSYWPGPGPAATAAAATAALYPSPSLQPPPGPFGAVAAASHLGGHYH
Method in brief: (§1)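 Yeast served to express human transcription factors as GST fusions, which were then captured on glutathione beads and labelled with DNA barcodes. Pooled with a tag-only sample, they were incubated with 200 nmole of a 16-mer random double-stranded DNA library for 30 min at room temperature in Tris/NaCl/DTT/glycerol buffer, washed, crosslinked with 0.1% formaldehyde, ligated by proximity, amplified by PCR and sequenced. Dividing each hexamer's read frequency for a factor by its frequency for the tag-only sample gives the binding signal.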

ETV5 = ETV5 (Homo sapiens, UniProt P41161 1-510)
Method in brief: as §1

SPIC = target: T2, SPIC (Homo sapiens, UniProt Q8N5J4 1-248)
T2 sequence: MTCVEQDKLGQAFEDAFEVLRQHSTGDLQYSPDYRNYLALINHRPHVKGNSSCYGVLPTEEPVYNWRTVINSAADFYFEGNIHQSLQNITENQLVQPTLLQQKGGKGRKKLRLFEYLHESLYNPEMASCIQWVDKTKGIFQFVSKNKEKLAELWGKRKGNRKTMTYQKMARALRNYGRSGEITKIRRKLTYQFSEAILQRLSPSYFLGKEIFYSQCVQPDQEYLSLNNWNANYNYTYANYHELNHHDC
Method in brief: as §1

ELF4 = ELF4 (Homo sapiens, UniProt Q99607 1-663)
Method in brief: as §1

ELK4 = target: T3, ELK4 (Homo sapiens, UniProt P28324-2 1-405)
T3 sequence: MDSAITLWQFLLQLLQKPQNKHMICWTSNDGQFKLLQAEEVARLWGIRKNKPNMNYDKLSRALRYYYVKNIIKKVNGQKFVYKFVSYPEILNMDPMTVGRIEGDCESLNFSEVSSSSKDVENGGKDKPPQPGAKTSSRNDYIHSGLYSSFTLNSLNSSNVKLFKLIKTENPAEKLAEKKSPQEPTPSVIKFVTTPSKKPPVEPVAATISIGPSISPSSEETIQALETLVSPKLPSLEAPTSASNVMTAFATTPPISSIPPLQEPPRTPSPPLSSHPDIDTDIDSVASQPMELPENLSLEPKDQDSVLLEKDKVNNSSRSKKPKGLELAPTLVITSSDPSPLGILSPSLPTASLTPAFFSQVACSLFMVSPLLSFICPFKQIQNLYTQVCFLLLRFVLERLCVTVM
Method in brief: as §1

ETV2 = target: T4, ETV2 (Homo sapiens, UniProt O00321 1-342)
T4 sequence: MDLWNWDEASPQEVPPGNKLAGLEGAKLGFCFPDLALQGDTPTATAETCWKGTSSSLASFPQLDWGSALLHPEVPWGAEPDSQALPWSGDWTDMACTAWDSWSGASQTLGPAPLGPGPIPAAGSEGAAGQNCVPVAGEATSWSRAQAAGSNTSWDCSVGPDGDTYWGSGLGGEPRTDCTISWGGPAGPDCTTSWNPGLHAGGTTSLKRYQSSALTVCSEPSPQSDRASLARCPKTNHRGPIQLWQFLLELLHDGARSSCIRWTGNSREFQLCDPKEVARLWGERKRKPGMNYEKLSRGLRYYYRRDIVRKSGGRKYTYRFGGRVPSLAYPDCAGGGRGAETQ
Method in brief: as §1

ELF3 = target: T5, ELF3 (Homo sapiens, UniProt P78545 1-371)
T5 sequence: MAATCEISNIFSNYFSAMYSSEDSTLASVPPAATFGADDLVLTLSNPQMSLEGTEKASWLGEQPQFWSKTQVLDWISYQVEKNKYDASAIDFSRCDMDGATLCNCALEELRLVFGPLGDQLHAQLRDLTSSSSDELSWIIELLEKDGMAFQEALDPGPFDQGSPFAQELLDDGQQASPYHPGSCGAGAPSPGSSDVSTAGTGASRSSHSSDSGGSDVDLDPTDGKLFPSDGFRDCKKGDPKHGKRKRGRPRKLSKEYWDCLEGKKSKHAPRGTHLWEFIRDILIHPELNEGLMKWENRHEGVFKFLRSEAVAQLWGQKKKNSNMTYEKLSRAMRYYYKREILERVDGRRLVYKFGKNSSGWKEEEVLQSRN
Method in brief: as §1

ETV1 = ETV1 (Homo sapiens, UniProt P50549 1-477)
Method in brief: as §1

Chain of ETV1 (P50549 whole entry): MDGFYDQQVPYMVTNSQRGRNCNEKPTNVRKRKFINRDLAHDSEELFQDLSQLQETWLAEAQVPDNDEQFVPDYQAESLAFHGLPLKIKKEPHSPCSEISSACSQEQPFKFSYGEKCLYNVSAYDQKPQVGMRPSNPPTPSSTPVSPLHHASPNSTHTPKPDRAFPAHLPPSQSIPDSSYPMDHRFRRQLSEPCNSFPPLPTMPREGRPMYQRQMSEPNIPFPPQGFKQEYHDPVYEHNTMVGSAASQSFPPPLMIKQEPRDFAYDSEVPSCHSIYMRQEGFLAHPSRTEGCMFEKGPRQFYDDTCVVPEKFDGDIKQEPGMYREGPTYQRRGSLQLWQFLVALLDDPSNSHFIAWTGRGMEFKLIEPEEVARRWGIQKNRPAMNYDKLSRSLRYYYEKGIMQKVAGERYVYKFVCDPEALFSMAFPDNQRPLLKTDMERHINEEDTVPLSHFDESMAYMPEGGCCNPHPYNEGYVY
Chain of ETV5 (P41161 whole entry): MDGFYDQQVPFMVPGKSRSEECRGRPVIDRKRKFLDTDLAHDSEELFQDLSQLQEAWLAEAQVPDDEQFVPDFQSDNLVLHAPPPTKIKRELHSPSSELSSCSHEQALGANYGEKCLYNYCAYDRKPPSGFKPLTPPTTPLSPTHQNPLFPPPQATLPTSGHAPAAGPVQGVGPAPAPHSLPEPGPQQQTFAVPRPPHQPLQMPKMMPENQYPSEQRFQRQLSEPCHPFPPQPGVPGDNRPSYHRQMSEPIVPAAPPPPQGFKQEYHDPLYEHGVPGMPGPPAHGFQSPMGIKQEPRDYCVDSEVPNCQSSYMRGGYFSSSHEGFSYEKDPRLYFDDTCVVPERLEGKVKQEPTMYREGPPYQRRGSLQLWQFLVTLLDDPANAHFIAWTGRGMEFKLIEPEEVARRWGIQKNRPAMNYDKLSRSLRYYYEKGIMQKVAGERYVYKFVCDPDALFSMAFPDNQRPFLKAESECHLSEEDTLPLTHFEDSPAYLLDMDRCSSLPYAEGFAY
Chain of ELF4 (Q99607 whole entry): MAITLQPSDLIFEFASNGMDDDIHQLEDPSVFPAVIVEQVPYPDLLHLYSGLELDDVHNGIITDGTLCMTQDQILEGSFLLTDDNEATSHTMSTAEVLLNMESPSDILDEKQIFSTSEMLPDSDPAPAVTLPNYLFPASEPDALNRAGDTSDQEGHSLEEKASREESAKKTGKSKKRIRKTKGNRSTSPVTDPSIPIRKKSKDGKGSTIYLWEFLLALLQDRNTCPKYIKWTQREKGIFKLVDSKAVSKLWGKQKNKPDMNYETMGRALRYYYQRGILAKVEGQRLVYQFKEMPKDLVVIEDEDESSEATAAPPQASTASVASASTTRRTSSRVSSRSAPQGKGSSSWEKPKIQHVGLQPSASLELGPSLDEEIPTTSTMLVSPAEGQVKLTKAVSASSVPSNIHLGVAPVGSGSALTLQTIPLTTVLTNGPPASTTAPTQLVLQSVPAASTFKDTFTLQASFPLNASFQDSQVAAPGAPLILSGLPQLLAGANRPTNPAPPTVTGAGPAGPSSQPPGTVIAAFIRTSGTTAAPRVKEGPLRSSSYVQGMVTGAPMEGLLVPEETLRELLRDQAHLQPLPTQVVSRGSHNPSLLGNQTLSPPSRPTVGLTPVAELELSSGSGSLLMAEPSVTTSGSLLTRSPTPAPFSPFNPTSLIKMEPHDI

| Sequence | binding signal (FEV) | binding signal (ETV5) | binding signal (SPIC) | binding signal (ELF4) | binding signal (ELK4) | binding signal (ETV2) | binding signal (ELF3) | binding signal (ETV1) |
| --- | --- | --- | --- | --- | --- | --- | --- | --- |
| CAACCT | 1.21 fold enrichment (6-mer frequency, TF over GST control) | 1.18 fold enrichment (6-mer frequency, TF over GST control) | 1.13 fold enrichment (6-mer frequency, TF over GST control) | 1.11 fold enrichment (6-mer frequency, TF over GST control) | 1.15 fold enrichment (6-mer frequency, TF over GST control) | 1.28 fold enrichment (6-mer frequency, TF over GST control) | 1.12 fold enrichment (6-mer frequency, TF over GST control) | 1.2 fold enrichment (6-mer frequency, TF over GST control) |
| CCCATC | 1.06 fold enrichment (6-mer frequency, TF over GST control) | 1.16 fold enrichment (6-mer frequency, TF over GST control) | 1.27 fold enrichment (6-mer frequency, TF over GST control) | 1.17 fold enrichment (6-mer frequency, TF over GST control) | 1.3 fold enrichment (6-mer frequency, TF over GST control) | 1.04 fold enrichment (6-mer frequency, TF over GST control) | 1.09 fold enrichment (6-mer frequency, TF over GST control) | 1.18 fold enrichment (6-mer frequency, TF over GST control) |
| CCATCC | 1.3 fold enrichment (6-mer frequency, TF over GST control) | 1.27 fold enrichment (6-mer frequency, TF over GST control) | 1.33 fold enrichment (6-mer frequency, TF over GST control) | 1.27 fold enrichment (6-mer frequency, TF over GST control) | 1.19 fold enrichment (6-mer frequency, TF over GST control) | 1.19 fold enrichment (6-mer frequency, TF over GST control) | 1.12 fold enrichment (6-mer frequency, TF over GST control) | 1.24 fold enrichment (6-mer frequency, TF over GST control) |
| TGCACC | 1.23 fold enrichment (6-mer frequency, TF over GST control) | 1.12 fold enrichment (6-mer frequency, TF over GST control) | 1.14 fold enrichment (6-mer frequency, TF over GST control) | 1.19 fold enrichment (6-mer frequency, TF over GST control) | 1.3 fold enrichment (6-mer frequency, TF over GST control) | 1.13 fold enrichment (6-mer frequency, TF over GST control) | 1.21 fold enrichment (6-mer frequency, TF over GST control) | 1.13 fold enrichment (6-mer frequency, TF over GST control) |
| GATGTC | 1.59 fold enrichment (6-mer frequency, TF over GST control) | 1.37 fold enrichment (6-mer frequency, TF over GST control) | 1.23 fold enrichment (6-mer frequency, TF over GST control) | 1.24 fold enrichment (6-mer frequency, TF over GST control) | 1.15 fold enrichment (6-mer frequency, TF over GST control) | 1.24 fold enrichment (6-mer frequency, TF over GST control) | 1.25 fold enrichment (6-mer frequency, TF over GST control) | 1.3 fold enrichment (6-mer frequency, TF over GST control) |
| CTCCGT | 1.14 fold enrichment (6-mer frequency, TF over GST control) | 1.24 fold enrichment (6-mer frequency, TF over GST control) | 1.14 fold enrichment (6-mer frequency, TF over GST control) | 1.3 fold enrichment (6-mer frequency, TF over GST control) | 1.37 fold enrichment (6-mer frequency, TF over GST control) | 1.17 fold enrichment (6-mer frequency, TF over GST control) | 1.13 fold enrichment (6-mer frequency, TF over GST control) | 1.15 fold enrichment (6-mer frequency, TF over GST control) |
| GTATGG | 1.01 fold enrichment (6-mer frequency, TF over GST control) | 1.02 fold enrichment (6-mer frequency, TF over GST control) | 1.08 fold enrichment (6-mer frequency, TF over GST control) | 1.02 fold enrichment (6-mer frequency, TF over GST control) | 1.01 fold enrichment (6-mer frequency, TF over GST control) | 1.03 fold enrichment (6-mer frequency, TF over GST control) | 1.04 fold enrichment (6-mer frequency, TF over GST control) | 1.16 fold enrichment (6-mer frequency, TF over GST control) |
| CCCTGT | 1.04 fold enrichment (6-mer frequency, TF over GST control) | 1.11 fold enrichment (6-mer frequency, TF over GST control) | 1.2 fold enrichment (6-mer frequency, TF over GST control) | 1.11 fold enrichment (6-mer frequency, TF over GST control) | 1.25 fold enrichment (6-mer frequency, TF over GST control) | 1.03 fold enrichment (6-mer frequency, TF over GST control) | 1.08 fold enrichment (6-mer frequency, TF over GST control) | 1.06 fold enrichment (6-mer frequency, TF over GST control) |
| CACCTC | 1.11 fold enrichment (6-mer frequency, TF over GST control) | 1.13 fold enrichment (6-mer frequency, TF over GST control) | 1.22 fold enrichment (6-mer frequency, TF over GST control) | 1.23 fold enrichment (6-mer frequency, TF over GST control) | 1.14 fold enrichment (6-mer frequency, TF over GST control) | 1.2 fold enrichment (6-mer frequency, TF over GST control) | 1.1 fold enrichment (6-mer frequency, TF over GST control) | 1.19 fold enrichment (6-mer frequency, TF over GST control) |
